ERa SRC1 inh: ERα–SRC-1 coactivator interaction inhibitors, primary screen, biochemical, TR-FRET, ERα LBD, estradiol-bound | TR-FRET ER-alpha LBD / SRC-1 peptide | Estrogen receptor (Homo sapiens), P03372 | inhibition, % at 25.6 µM | 1.7% of 86,000 active; in the data active = inhibition above about 50%
MT1-MMP txn act: MT1-MMP promoter reporter activation – cell-based, luciferase luminescence, primary screen; activation factor at 10 µM; HT1080 MT1-MMP promoter luciferase reporter, overnight; hits give high values; 0.16% of 86,000 active;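 active = activation factor of at least 2 for MT1-MMP transcription at 10 µM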
ERa coact pot: enhancers of ERα–SRC-1 coactivator binding, primary screen, biochemical, TR-FRET, ERα LBD, low estradiol. TR-FRET ERalpha-LBD/SRC-Cy5 coactivator binding, 2 h; 100 = basal binding, no effect. AID 639, 2007. 1.3% of 86,000 active. coactivator binding (% of control), % at 25.6 µM; in the data active = activity above about 200%;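 note: binding measured in presence of low estradiol as agonist stimulus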
Smad3 inh: Smad3/FoxH1 peptide binding inhibitors, primary screen, biochemical, TR-FRET; Mothers against decapentaplegic homolog 3 (Homo sapiens), P84022; TR-FRET Smad3/Dy647-FoxH1 peptide binding, europium anti-His; inhibition, % at 25 µM; 0.29% of 88,000 active; AID 630, 2007;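 active = compounds that reduce the energy-transfer binding signal between the protein and its labelled peptide by more than half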
Target sequence (P84022 whole entry, looked up): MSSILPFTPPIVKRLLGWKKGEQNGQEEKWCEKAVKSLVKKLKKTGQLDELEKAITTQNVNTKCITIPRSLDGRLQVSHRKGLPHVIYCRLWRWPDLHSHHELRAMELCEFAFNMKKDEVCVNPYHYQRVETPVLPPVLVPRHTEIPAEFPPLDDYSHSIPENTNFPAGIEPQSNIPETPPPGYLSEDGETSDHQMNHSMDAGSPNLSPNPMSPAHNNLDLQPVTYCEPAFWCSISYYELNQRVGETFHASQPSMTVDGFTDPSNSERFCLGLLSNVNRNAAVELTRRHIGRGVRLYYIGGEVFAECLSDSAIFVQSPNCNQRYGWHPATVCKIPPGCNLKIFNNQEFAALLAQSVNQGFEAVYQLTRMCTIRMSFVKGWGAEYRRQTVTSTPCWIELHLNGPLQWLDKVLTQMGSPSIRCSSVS
MMP-13 inhibitor: human MMP13 inhibitors, primary screen, biochemical, FRET peptide cleavage; AID 570, 2006; Collagenase 3 (Homo sapiens), P45452; MMP-13 fTHP FRET cleavage, Mca fluorescence; 0.07% of 65,000 active; inhibition, % at 4 µM;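 active = inhibition above the mean of compound-free control plate wells plus 3 SD, cut at about 14% in these data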
ERb coact inh: inhibitors of ERβ-SRC1 coactivator interaction, primary screen, biochemical, TR-FRET, ERβ LBD, SRC-1 peptide. Estrogen receptor beta (Homo sapiens), Q92731. TR-FRET ER-beta LBD / SRC1-Cy5 peptide binding; receptor agonist-loaded with 1 µM estradiol. inhibition, % at 25.6 µM. 1.3% of 86,000 active. AID 633, 2007;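 active = compounds whose percent inhibition of the receptor-coactivator binding signal exceeds about 50% in the single-dose screen, limit read from the data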
Large screens that a line does not name were inactive; [ ] = remark or other dose. This is a sample that favours compounds with a hit; in the whole collection about 3.5% have one here.

Cc1ccc(C(=O)N/N=C/c2ccc([N+](=O)[O-])s2)cc1	ERa SRC1 inh 67 (no result: MT1-MMP txn act, MMP-13 inhibitor)
CC(C)Cn1c(N)c(C(=O)COC(=O)c2cc(-c3ccco3)nc3ccccc23)c(=O)n(C)c1=O	ERa SRC1 inh 91.1[fluorescence artefact?], ERb coact inh 80.4[fluorescence artefact?]
Cc1nn(C)c(C)c1CN(C)C(=O)c1cc2n(n1)C(C(F)(F)F)CC(c1cccs1)N2 (centres undefined)	Smad3 inh 54.4[fluorescence artefact?]
C=CCn1c(SCC(=O)C(C)(C)C)nnc1-c1ccccn1	none
CCc1nnc(NC(=O)Cc2ccc(OC)cc2)s1	none (no result: MMP-13 inhibitor)
CCC(=O)Nc1cccc(NC(=O)CSc2nnc(C3CC3)n2C)c1	ERa coact pot 204
CCN1CCN(Cc2ccc(NC(=O)Nc3ccccc3Cl)cc2)CC1	ERa coact pot 260.8
Cc1c(NC2=C(Cl)C(=O)N(c3ccccc3)C2=O)c(=O)n(-c2ccccc2)n1C	none
CCNc1ccc2noc3c2c1C(=O)c1ccccc1-3	none (no result: MMP-13 inhibitor)
CCOC(=O)C1=C(C)OC(N)=C(C#N)C1c1cc2ccccc2nc1N1CCCCC1 (centres undefined)	none
CCN(CC(=O)Nc1c(C(=O)OC)[nH]c2ccc(C)cc12)c1ccc2c(c1)OCO2	none
O=C(NCc1ccco1)c1c2c(nc3ccccc13)CCC2	ERa SRC1 inh 93.3[fluorescence artefact?], ERb coact inh 92.0[fluorescence artefact?]
CCc1nnc2sc(-c3ccc(NC(=O)CSc4ccc(Cl)cc4)cc3)nn12	ERa coact pot 225.1[fluorescence artefact?]
CNC(=O)CSc1nc2c(c(=O)n(C)c(=O)n2C)n1Cc1ccc(C)cc1	ERa coact pot 201.4
CCOC(=O)c1cn(-c2ccccc2)nc1-c1cccnc1	none
Cc1ccc2oc(=O)c3cc(C(=O)NCc4ccco4)sc3c2c1	ERa SRC1 inh 67.5[fluorescence artefact?], ERb coact inh 53.9[fluorescence artefact?]
O=C(O)CSc1ncnc2c1oc1ccccc12	none (no result: MMP-13 inhibitor)
COc1ccc(CNC(=O)c2nnn(Cc3ccc(OC)cc3)c2N)cc1	ERa coact pot 208.4
COc1cc2c(=O)n(Cc3ccco3)c(=O)n(CC(=O)c3ccc(Br)cc3)c2cc1OC	none
COc1cc2ccccc2cc1C(=O)Nc1ccccc1N1CCN(S(C)(=O)=O)CC1	none
Cc1nc(SCC(=O)Nc2ccc(C)c(F)c2)c2oc3ccccc3c2n1	ERa coact pot 840.3[fluorescence artefact?]
O=C1C(Cl)=C(Nc2ccc(S(=O)(=O)Nc3ccccn3)cc2)C(=O)c2ccccc21	Smad3 inh 99 (no result: ERa SRC1 inh, MT1-MMP txn act, ERa coact pot, MMP-13 inhibitor, ERb coact inh)
CN(C)c1ccc2nc3c(C(=O)O)cc(=O)c(O)c-3oc2c1	none (no result: ERa SRC1 inh, MT1-MMP txn act, ERa coact pot, MMP-13 inhibitor, ERb coact inh)
O=C(Nc1ccc(-c2noc(-c3cccs3)n2)cc1)c1cccnc1	ERa coact pot 363.5
O=C(CSc1nnc(-c2ccccc2)o1)c1ccc2c(c1)OCCO2	none
CC(C)NC(=O)CSc1nc2ccccc2n1CC(=O)N1CCc2ccccc21	none
CC(Oc1ccc(Cl)cc1Cl)C(=O)Nc1ccc2oc(-c3ccncc3)nc2c1 (centres undefined)	ERa coact pot 327
CC(=O)c1c(C)[nH]c(C(=O)COc2ccc(C#N)cc2)c1C	ERa SRC1 inh 63.3 (no result: MMP-13 inhibitor)
Cc1ccc(NC(=O)c2sc3nc4c(c(-c5ccco5)c3c2N)CCC4)cc1	ERa SRC1 inh 59.1 (no result: MMP-13 inhibitor)
CCCC1=NN2C(=N)/C(=C\c3ccc(SCc4ccco4)o3)C(=O)N=C2S1	ERa SRC1 inh 84[fluorescence artefact?], ERb coact inh 70 (no result: MMP-13 inhibitor)
CC(=O)c1cnc2c(-c3ccc(Cl)cc3)cnn2c1C	MT1-MMP txn act 2.1 (no result: MMP-13 inhibitor)
CSCCOC(=O)c1[nH]c2c(c1C)C(=O)CC(c1ccco1)C2 (centres undefined)	ERa SRC1 inh 56, ERb coact inh 50
Nc1c(C(=O)Nc2ccc(F)cc2)sc2nc(-c3ccco3)ccc12	ERa SRC1 inh 67.2[fluorescence artefact?], ERb coact inh 64.4
Cc1onc(-c2c(F)cccc2Cl)c1C(=O)OCC(=O)NCc1ccco1	ERa SRC1 inh 52
Cc1c(C(=O)OCCOC(C)C)[nH]c2c1C(=O)CC(c1ccco1)C2 (centres undefined)	none
Cn1ccnc1SCC(=O)Nc1ccc2c(c1)COC2=O	none
c1ccc(CNc2nc3ccccc3n3cnnc23)cc1	ERa coact pot 238[fluorescence artefact?] (no result: MT1-MMP txn act, MMP-13 inhibitor)
